26 compounds from PubChem BioAssay (Tox21) can be followed below.

The nature of experiment [1]: qHTS assay for small molecule disruptors of the mitochondrial membrane potential - cell viability (AID 720634; calls by dose curve; also: nearly all actives have a fitted effect of over 20% in size; also: potency is read from the fitted curve at half-maximal effect). The method, boiled down: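 Human hepatoma HepG2 cells were treated for 1 hr with test chemicals, then given m-MPI dye and CellTiter-Glo. Cell viability reflects luminescence proportional to cellular ATP.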
(In general: In qHTS, concentration-response curves come from the screen itself.)

Experiment [2] can be described thus: qHTS assay for small molecule disruptors of the mitochondrial membrane potential (AID 720635). Also: potency is read from the fitted curve at half-maximal effect. The method, boiled down:
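HepG2 cells (2,000/well) attached overnight at 37C, then took compound for 1 hr at 37C, 5% CO2. Mito-MPS dye was added for 30 min; fluorescence was read at 490/535 nm (monomers) and 540/590 nm (aggregates).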

A short description of experiment [3]: qHTS assay to test for compound auto fluorescence at 590 nm (red) in HepG2 cells (AID 720674). Also: potency is read from the fitted curve at half-maximal effect. The method, boiled down: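 Rose Bengal sodium served as the red fluorophore standard. HepG2 monolayers (overnight attachment, MEM with 10% FBS) were exposed to test compounds for 1 hr at 37 C and read at Ex 540/Em 590 nm.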
Experiment [4] in a line: qHTS assay to test for compound auto fluorescence at 535 nm (green) in HepG2 cells (AID 720675). Also: potency is read from the fitted curve at half-maximal effect.
A short description of experiment [5]: qHTS assay to test for compound auto fluorescence at 590 nm (red) in HEK293 cells (AID 720679). Also: potency is read from the fitted curve at half-maximal effect. Put shortly: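 We plated HEK293 cells in 10% dialyzed FBS medium, let them adhere for 4-5 hr, then added 23 nL compound. Overnight at 37C and 5% CO2 preceded fluorescence measurement at 540/590nm.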
Experiment [6] can be described thus: qHTS assay for small molecules that induce genotoxicity in human embryonic kidney cells expressing luciferase-tagged ATAD5 (AID 651632). Also: nearly all actives have a fitted effect of over 15% in size. Also: potency is read from the fitted curve at half-maximal effect. Put shortly: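 Genotoxicity read-out via ATAD5-luciferase: HEK293T cells, 16 hr compound incubation at 37C, Amplite detection.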
The nature of experiment [7]: qHTS assay for small molecules that induce genotoxicity in human embryonic kidney cells expressing luciferase-tagged ATAD5 - cell viability (AID 651634; calls by dose curve; also: nearly all actives have a fitted effect of over 25% in size; also: potency is read from the fitted curve at half-maximal effect). The method, boiled down:
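Live-cell protease activity (CellTiter-Fluor, fluorescence) indicates viability. HEK293T cells with luciferase-tagged ATAD5; 15.5 hr compound treatment at 37C.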

Experiment [8] is described as follows: qHTS assay to test for compound auto fluorescence at 460 nm (blue) in HEK293 cells (AID 720678). Put shortly:
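Triamterene serves as the blue fluorophore standard. Compound signal at 405/460 nm is read in HEK293 wells (2,000 cells, 10% dialyzed FBS) after overnight treatment at 37C.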

Experiment [9] can be described thus: qHTS assay for small molecule agonists of the p53 signaling pathway - cell viability (AID 651633; calls by dose curve;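 also: p53RE-bla HCT reporter cells with a stable beta-lactamase p53 reporter; series mostly up to about 83 µM; nearly all actives have a fitted effect of over 30% in size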). Put shortly:
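p53RE-bla cells, seeded at 4,000 per well and rested 5 h at 37 C/5% CO2, received compounds in DMSO for 16 h at 37 C. CellTiter-Glo was then added, and luminescence was read after 30 min at room temperature to gauge cytotoxicity.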

Where “and” joins values, the source holds several entries; their conditions need not be identical. Identical values can stand only once. Inconclusive results are not listed. Some structures have more than one record in an assay (separate samples or runs), and their calls can disagree. Calls of active or inactive are those of the source. Unless noted, calls follow the shape of the dose curve; as a rule, active = well fitted curve in the direction sought with a large enough effect in the repeat runs; inconclusive = weak or mixed curves; inactive = no such curve, though single readings can be large; an effect the other way counts as inactive or inconclusive.
Tags tell the direction and shape of the fitted curve or compound fluorescence and quenching.

As to `CCCCC(CC)C(=O)O` (centres undefined), the Potency result in experiment [1], in experiment [3], in experiment [4] and in experiment [5] was “inactive” throughout. The Potency entry in experiment [2] was “inactive and 6.86 µM (active)”.
On to `CCN(CC)C(=O)c1cccc(C)c1`, for which the Potency entry in [6], in experiment [7], in experiment [1], in experiment [3] and in experiment [5] was “inactive” each time.
Consider `O=C1OC2(c3ccccc31)c1cc(Br)c(O)c(Br)c1Oc1c2cc(Br)c(O)c1Br`, for which the Potency entry in [6] and in [1] was “inactive” throughout. The Potency in [7] is 21.1 µM (active) and 1.56 µM (active) and 19.9 µM (active); in [3] it was 3.16 µM (active) and 2.51 µM (active); in experiment [4], 12.6 µM (active) and 4.47 µM (active) and 17.8 µM (active); in experiment [5], 5.01 µM [fluorescent] (active) and 4.47 µM [fluorescent] (active) and 3.55 µM [fluorescent] (active).
On to `C=C(C)C(=O)OCC(C)O` (centres undefined), for which the Potency entry in experiment [6], in [7], in experiment [1], in [3], in experiment [8] and in [5] was “inactive” in each case.
In the case of `COc1ccc2cc(S(=O)(=O)N[C@H](CC(=O)N[C@H](Cc3ccc(CN4[C@H](C)CCC[C@@H]4C)cc3)C(=O)N(C)C(C)C)c3ccc4c(c3)OCO4)ccc2c1`, the Potency entry in experiment [6], in [1], in experiment [3] and in [5] was “inactive” each time. Further, the Potency in [7] is 57.9 µM (active); in experiment [2], 10.3 µM (active).
Turning to `Cc1ccc(S(=O)(=O)O)cc1`, the Potency entry in experiment [9], in experiment [7], in experiment [1], in experiment [2], in [3] and in experiment [4] was “inactive” each time. Besides, the Potency result in [8] and in experiment [5] was “inactive” each time.
For the compound `O=c1[nH]cnc2c1ncn2[C@H]1CC[C@@H](CO)O1`, the Potency entry in experiment [6], in [7], in [1], in experiment [2], in experiment [3] and in experiment [5] was “inactive” throughout.
Consider `CC/C(=C(\c1ccccc1)c1ccc(OCCN(C)C)cc1)c1ccccc1`, for which the Potency was 29.8 µM (active) and 61.5 µM (active) in [7]; 54.8 µM (active) and 61.1 µM (active) in [1]. Moreover, the Potency entry in experiment [3], in experiment [8] and in experiment [5] was “inactive” throughout.
Consider `C/C=C/C=C/C(=O)O`, for which the Potency result in experiment [7], in experiment [1], in [2], in experiment [3], in experiment [4] and in experiment [8] was “inactive” in each case. Also, the Potency entry in experiment [5] was “inactive”.
For the compound `CN1CCC[C@H]1c1cccnc1`, the Potency entry in experiment [6], in experiment [7], in [1], in experiment [2], in experiment [3] and in experiment [5] was “inactive” each time.
In the case of `COc1ccc(CN(CCN(C)C)c2ccccn2)cc1`, the Potency entry in experiment [7], in experiment [3], in experiment [8] and in [5] was “inactive” each time.
Regarding `O=C1NC(=O)C(c2ccccc2)(c2ccccc2)N1`, the Potency result in [6], in [7], in experiment [1], in experiment [2], in experiment [3] and in experiment [5] was “inactive” each time.
Consider `O=CC(=O)c1ccccc1`, for which the Potency entry in experiment [9], in [7], in experiment [1], in experiment [3], in experiment [4] and in [8] was “inactive” in each case. The Potency result in experiment [5] is “inactive”.
For the compound `Nc1c2c(nc3ccccc13)CCCC2`, the Potency entry in experiment [6], in experiment [7], in experiment [1], in experiment [2], in experiment [3] and in [4] was “inactive” each time. Also, the Potency entry in [5] was “inactive”.
`CN1[C@@H]2CC(OC(=O)[C@H](CO)c3ccccc3)C[C@H]1[C@@H]1O[C@@H]12` (some centres undefined): the Potency result in experiment [6], in experiment [7], in experiment [3], in [4], in [8] and in [5] was “inactive” each time.
For the compound `CCN(Cc1c(F)cccc1Cl)c1c([N+](=O)[O-])cc(C(F)(F)F)cc1[N+](=O)[O-]`, the Potency result in experiment [6], in experiment [7], in experiment [1], in experiment [3], in experiment [4] and in experiment [5] was “inactive” in each case. Besides, the Potency in [2] is 54.5 µM (active).
Consider `CC(=O)CCC(=O)O`, for which the Potency entry in experiment [6], in experiment [7], in experiment [1], in experiment [2], in experiment [3] and in experiment [8] was “inactive” each time. In addition, in experiment [5], the Potency result is “inactive”.
As to `Nc1ccc([N+](=O)[O-])cc1O`, the Potency entry in experiment [6], in [1], in [3] and in [5] was “inactive” throughout. Besides, the Potency in experiment [7] was 54.5 µM (active); in experiment [2] it was 17.2 µM (active).
Consider `C=C1CC[C@H](O)C/C1=C\C=C1/CCC[C@]2(C)[C@@H]([C@H](C)CCCC(C)C)CC[C@@H]12`, for which the Potency entry in experiment [6], in [1], in experiment [2], in experiment [3] and in experiment [5] was “inactive” throughout.
For the compound `CC(O)(P(=O)(O)O)P(=O)(O)O`, the Potency entry in experiment [6], in experiment [7], in experiment [1], in [2], in experiment [3] and in [8] was “inactive” each time. Moreover, the Potency entry in experiment [5] is “inactive”.
Regarding `CCCCCCc1ccc(O)cc1O`, the Potency result in experiment [6], in experiment [7], in [3], in experiment [8] and in experiment [5] was “inactive” throughout. Further, the Potency in experiment [2] was 5.96 µM (active) and 4.87 µM (active) and 6.86 µM (active).
For the compound `CCCC[P+](CCCC)(CCCC)CCCC`, the Potency result in [9], in experiment [7], in experiment [1], in experiment [2], in experiment [3] and in experiment [4] was “inactive” each time. Also, the Potency result in [5] is “inactive”.
As to `O=C(Nc1ncc([N+](=O)[O-])s1)c1cccs1`, the Potency in [6] was 3.76 µM (active); in [7], 26.6 µM (active); in experiment [1], 15 µM (active); in experiment [2] it was 0.668 µM (active). Moreover, the Potency result in experiment [3], in [4] and in experiment [5] was “inactive” in each case.
For `O=C1NS(=O)(=O)c2ccccc21`, the Potency entry in experiment [7], in [1], in [2], in [3] and in experiment [5] was “inactive” throughout.
For the compound `CC(=O)Nc1c(I)c(NC(C)=O)c(I)c(C(=O)O)c1I`, the Potency entry in experiment [6], in experiment [7], in experiment [1], in [2], in [3] and in [8] was “inactive” in each case. Besides, the Potency result in experiment [5] is “inactive”.
With `CC(=O)CC(c1ccccc1)c1c(O)c2ccccc2oc1=O` (centres undefined), the Potency entry in experiment [7], in [1], in experiment [3], in [8] and in experiment [5] was “inactive” in each case.
